D3 ag – agonists of human D3 dopamine receptor. P35462. D3R DiscoveRx beta-arrestin cells, luminescence, 90 min. max activation, %. hit rate 0.58% among 410,000; in the data active = max activation above about 30%; note: 0% is about no effect
Target sequence (P35462 whole entry, looked up): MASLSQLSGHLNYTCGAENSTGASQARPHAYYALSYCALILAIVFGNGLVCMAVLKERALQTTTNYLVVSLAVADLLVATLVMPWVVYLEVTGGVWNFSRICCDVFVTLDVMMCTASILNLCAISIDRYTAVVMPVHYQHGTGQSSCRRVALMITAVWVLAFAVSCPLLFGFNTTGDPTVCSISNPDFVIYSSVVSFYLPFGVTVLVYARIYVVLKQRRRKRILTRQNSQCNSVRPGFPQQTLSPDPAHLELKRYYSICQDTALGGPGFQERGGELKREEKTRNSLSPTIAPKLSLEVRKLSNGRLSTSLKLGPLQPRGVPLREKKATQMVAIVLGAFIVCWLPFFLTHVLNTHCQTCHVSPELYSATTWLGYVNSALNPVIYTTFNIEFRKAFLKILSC
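Agonist mode: compounds and dopamine controls were applied to plated cells for 90 min at 37 degrees C after an overnight attachment at 1500 cells/well. Luminescent read-out followed 30 - 60 minutes at room temperature with DiscoveRx detection reagent.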
DRD3 antagonist – D3 dopamine receptor (human) antagonism; max response, negative = inhibition, %; hit rate 2.5% among 360,000; D3R cells, DiscoveRx beta-arrestin luminescence, antagonist mode; hits give low values; in the data active = max response below about -50%; inconclusive = no clear call, values can overlap the other calls; note: % is set by controls: 0 for no effect and ±100 for the full control effect
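Cells plated overnight at 1500 cells/well, then exposed to library compounds with dopamine controls for 90 minutes at 37 degrees C. DiscoveRx reagent added for 30–60 minutes at room temperature; luminescence read, quantitative HTS format.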
Giardia killer – Giardia lamblia killing | hit rate 0.15% among 340,000 | activity change, % at 7.66 µM, hits read low | Giardia lamblia trophozoite viability | AID 540267; in the data active = activity change below about -80%; inconclusive = between about -30% and that limit;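 note: parasites exposed to compound for two days anaerobically before the ATP read; % is set by controls: 0 for no effect and ±100 for the full control effect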
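Trophozoites 100 cells/well + cpd; 48 hrs, 37 deg C, anaerobic. ATPLite 1-Step added, 15-30 min RT, luminescence read (ATP-based viability).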
B2AR arrestin – beta2AR (human) beta-arrestin recruitment activity | P07550 | Potency, µM (top dose mostly 46.1 µM), for inactives: at the top dose activation, actives largely listed as activators | beta-arrestin recruitment to beta2AR, cell-based reporter | hit rate 0.02% among 330,000; active = well fitted activation curve with a large enough effect; inconclusive = small, poorly fitted or top-dose-only effect;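 note: potency is the fitted concentration of half-maximal effect; 0% = DMSO controls and full agonism = EC100 isoproterenol or metaproterenol; nearly all actives have a fitted effect of over 65% in size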
* = called active by the depositor; ? = inconclusive; · = no result shown. The list is not random: actives were taken first. Their share in the collection is about 2.8%.

SMILES | D3 ag | DRD3 antagonist | Giardia killer | B2AR arrestin
COc1ccc(N2CCN(CC(O)COc3ccc(C)cc3C)CC2)cc1 (stereo not drawn) | -7 | -29 | 22 | 0%
O=C(C#Cc1ccccc1)c1ccccc1 | -9 | -65* | · | ·
c1ccc(-c2ccccc2OCCCN2CCCCC2)cc1 | -4 | 0 | -25 | 0%
O=[N+]([O-])c1ccc(C(c2sc3nc(-c4ccco4)nn3c2O)N2CCN(Cc3ccccc3)CC2)cc1 (stereo not drawn) | 1 | · | · | ·
COc1ccc(-n2c(=O)c3ccc(C(=O)NCc4ccc(C)cc4)cc3n(Cc3ccc(F)cc3Cl)c2=O)cc1 | 4 | · | · | ·
O=C(O)c1ccc(-n2c(-c3cc(-c4ccco4)[nH]n3)n[nH]c2=S)cc1 | -11 | -91* | -13 | 0%
Oc1ccc(NCc2cccs2)cc1 | -4 | -27 | 8 | 13µM*
C=CCOc1nc2c(c(=O)n(C)c(=O)n2C)n1Cc1ccccc1Cl | 36* | 15 | 12 | 0%
CC1CCC(C(C)C)C(OC(=O)Cn2c(-c3ccc(Cl)cc3)[n+](C)c3ccccc32)C1 (stereo not drawn) | -26 | ? | 5 | -1%
Cc1ccc(CN2CCCn3nc(C(=O)NCc4cc(C)ccc4C)cc3C2=O)cc1 | -1 | · | · | ·
Cc1ccccc1-n1c(SCC(=O)Nc2ccccc2Cl)nc2n[nH]c(C)c2c1=N | 5 | 33 | -1 | -1%
COC1CCCN(Cc2cn(C)nc2-c2ccc(Oc3ccccc3)cc2)C1 (stereo not drawn) | -3 | -52* | -4 | -1%
Cc1ccc(OCC(=O)N/N=C/c2ccc([N+](=O)[O-])o2)cc1 | -6 | -11 | -101* | -1%
COc1cccc(C(C(=O)NCc2ccco2)N(C(=O)Cn2nnc3ccccc32)C2CC2)c1OC (stereo not drawn) | 1 | -53* | 6 | 0%
O=S(=O)(c1ccc(Cl)s1)N1CCN(C/C=C/c2ccccc2)CC1 | 1 | -82* | 14 | 1%
CC1=NNC(=O)/C1=C\c1cn(-c2ccccc2)nc1-c1ccc(F)cc1 | -3 | -69* | 14 | 0%
Cc1cc(=O)c2c(O)c3c(O)cc(=O)c4c3c3c(cc(O)c1c23)C(C)(C)C=4O | 5 | · | · | ·
Cc1cc(C)c(OCC(=O)Nc2cccc(NC(=O)c3ccco3)c2)c(Br)c1 | 34* | 43 | 11 | 0%
CC(=NNC(=S)N1CCCCC1)c1ccccn1 | -9 | -25 | · | ·
CC1CCN2c3cc(Cl)ccc3CC3(C(=O)OC(C)(C)OC3=O)C2C1 (stereo not drawn) | · | · | 0 | ·
Fc1ccc(-c2ccc(CNCc3ccccn3)o2)cc1 | -10 | ? | 11 | 0%
CCOC(=O)c1c(C)[nH]c(C(=O)OC/C(O)=C(\C#N)c2nc3ccccc3[nH]2)c1C | -1 | -52* | 0 | 0%
COc1ccc(-c2nc3c(c(SCC(=O)N4CCCCC4)n2)Cc2c(CO)cnc(C)c2O3)cc1 | -16 | · | · | ·
COc1ccc(OCc2nnc(SCC(=O)NNC(=O)c3ccc(C)cc3)n2C)cc1 | -25 | -118* | -3 | -1%
C=CCN(C/C(=N\O)c1sc(C(=O)OCC)nc1C)c1cccc(Br)c1 | 63* | 4 | -11 | ·
SMILES | D3 ag | DRD3 antagonist | Giardia killer | B2AR arrestin
CNC(=S)NNC(=O)CCn1nc(C)c(Br)c1C | -23 | ? | -6 | ·
O=c1[nH][nH]c(C(F)(F)F)c1C=NCc1ccc(Cl)cc1 | -3 | -84* | -6 | 0%
CCN(C(=O)c1cc2c(s1)-c1ccccc1OC2)c1cc(OC)ccc1OC | -12 | -54* | -30 | 5%
CCC12CN3CC(CC)(CN(C1)C3c1ccc([N+](=O)[O-])o1)C2=O (stereo not drawn) | -8 | -6 | -86* | 0%
O=[N+]([O-])/C(Cl)=C(/NCCO)C(Cl)=C(Cl)Cl | 6 | 2 | -100* | ·
CCSc1nnc2c(n1)OC(c1ccc(OC)cc1OC)N(C(C)=O)c1ccccc1-2 (stereo not drawn) | 1 | · | · | ·
O=C(c1cc(-c2ccccn2)nc2c(Cl)cccc12)N1CCN(C(=O)C2CCCO2)CC1 (stereo not drawn) | 1 | -51* | -19 | 0%
COCOc1ccc(/C=C/C(=O)c2c(O)cc(OCOC)cc2OCOC)cc1 | 43* | 31 | -9 | ·
Cc1cccc2c1-c1sc(C(=O)NCCCN3CCC(C)CC3)cc1CO2 | -15 | -95* | -24 | 0%
Cn1ccsc1=NC(=O)c1ccc([N+](=O)[O-])o1 | -1 | -16 | -93* | 0%
Cc1ccc(C)c(/C=C/C(=O)c2ccccc(=O)c2O)c1 | -19 | -51* | 2 | ?
COc1ccc(C(CNC(=O)c2ccc(-c3ccccc3Cl)o2)N2CCCC2)cc1 (stereo not drawn) | -2 | -121* | · | ·
COc1cc(C(C)=O)ccc1OCC(=O)N1CCC(Cc2ccccc2)CC1 | 2 | 10 | · | ·
O=P1(O)C=C(c2ccccc2)OC(c2ccccc2)=C1 | 1 | 7 | 3 | 0%
COCCNC(=O)c1c(CS(=O)(=O)c2ccccc2)noc1C(=O)NCc1ccccc1 | 36* | 13 | 0 | -4%

Source: PubChem (National Center for Advancing Translational Sciences (NCATS))
